Among all 5,500 compounds or so, about 2,000 (36%) were called active. About 18% were inconclusive and are not listed. Some of the results follow. Values without a mark were called inactive. No stated cut-off is given here; in the data, active means normalized growth mostly below about 0.91 (no sharp cut-off); inconclusive means no clear call, values can overlap the other calls; inactive means mostly above about 0.92.
Assay: chemical genetic growth profiling, strain panel (AID 1159580);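 further: tested at 20 µM; growth read once vehicle control cultures reached saturation at 30 °C; 1 = growth at the plate median or of vehicle wells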
Details: S. cerevisiae deletion strains, growth OD

## O=c1cc(-c2ccccc2)oc2cccc(O)c12
Locus YAL021C, strain ccr4, stronger effect = lower value
  normalized growth: 0.95
Locus YAL026C, strain drs2, stronger effect = lower value
  normalized growth: 0.93
Locus YAL030W, strain snc1, stronger effect = lower value
  normalized growth: 0.972
Locus YBL061C, strain skt5, stronger effect = lower value
  normalized growth: 0.938
Locus YBR009C, strain hhf1, stronger effect = lower value
  normalized growth: 0.969
Locus YBR023C, strain chs3, stronger effect = lower value
  normalized growth: 0.892 (active)
Locus YBR171W, strain sec66, stronger effect = lower value
  normalized growth: 0.952
Locus YBR231C, strain swc5, stronger effect = lower value
  normalized growth: 0.943
Locus YBR279W, strain paf1, stronger effect = lower value
  normalized growth: 0.931 (active)
Locus YCL011C, strain gbp2, stronger effect = lower value
  normalized growth: 0.967
Locus YCL016C, strain dcc1, stronger effect = lower value
  normalized growth: 0.938
Locus YCL061C, strain MRC1, stronger effect = lower value
  normalized growth: 0.969
Locus YCL069W, strain vba3, stronger effect = lower value
  normalized growth: 0.959
Locus YCR088W, strain abp1, stronger effect = lower value
  normalized growth: 0.972
Locus YDL005C, strain med2, stronger effect = lower value
  normalized growth: 0.994
Locus YDL040C, strain nat1, stronger effect = lower value
  normalized growth: 0.961
Locus YDR001C, strain nth1, stronger effect = lower value
  normalized growth: 0.961
Locus YDR069C, strain doa4, stronger effect = lower value
  normalized growth: 0.985
Locus YDR137W, strain rgp1, stronger effect = lower value
  normalized growth: 0.716 (active)
Locus YDR159W, strain sac3, stronger effect = lower value
  normalized growth: 1.03
Locus YDR195W, strain ref2
  normalized growth: 1.37 [resistant] (active)
Locus YDR297W, strain sur2, stronger effect = lower value
  normalized growth: 0.977
Locus YDR334W, strain swr1, stronger effect = lower value
  normalized growth: 0.964
Locus YDR335W, strain msn5, stronger effect = lower value
  normalized growth: 0.968
Locus YDR392W, strain spt3, stronger effect = lower value
  normalized growth: 0.605 (active)
Locus YEL003W, strain gim4, stronger effect = lower value
  normalized growth: 0.981
Locus YEL037C, strain rad23, stronger effect = lower value
  normalized growth: 0.959
Locus YEL061C, strain CIN8 (second series), stronger effect = lower value
  normalized growth: 0.963
Locus YER015W, strain faa2, stronger effect = lower value
  normalized growth: 0.969
Locus YER016W, strain bim1, stronger effect = lower value
  normalized growth: 0.974
Locus YER111C, strain swi4, stronger effect = lower value
  normalized growth: 0.985
Locus YER155C, strain BEM2 (second series), stronger effect = lower value
  normalized growth: 0.506 (active)
Locus YFR010W, strain ubp6, stronger effect = lower value
  normalized growth: 0.959
Locus YGL167C, strain pmr1, stronger effect = lower value
  normalized growth: 0.969
Locus YGL173C, strain kem1, stronger effect = lower value
  normalized growth: 0.946
Locus YGL227W, strain vid30, stronger effect = lower value
  normalized growth: 0.977
Locus YGL240W, strain doc1, stronger effect = lower value
  normalized growth: 0.924
Locus YGL253W, strain hxk2, stronger effect = lower value
  normalized growth: 0.859 (active)
Locus YHR013C, strain ard1, stronger effect = lower value
  normalized growth: 0.897
Locus YHR027C, strain rpn1, stronger effect = lower value
  normalized growth: 0.98
Locus YHR030C, strain SLT2, stronger effect = lower value
  normalized growth: 1.02
Locus YHR079C, strain IRE1, stronger effect = lower value
  normalized growth: 0.992
Locus YHR142W, strain chs7, stronger effect = lower value
  normalized growth: 0.765 (active)
Locus YJL092W, strain hpr5, stronger effect = lower value
  normalized growth: 0.975
Locus YJL095W, strain BCK1 (second series), stronger effect = lower value
  normalized growth: 0.971
Locus YJL095W, strain BCK1, stronger effect = lower value
  normalized growth: 0.995
Locus YJL115W, strain asf1, stronger effect = lower value
  normalized growth: 0.979
Locus YJL129C, strain trk1, stronger effect = lower value
  normalized growth: 0.912
Locus YJL154C, strain vps35, stronger effect = lower value
  normalized growth: 0.981
Locus YJL164C, strain tpk1, stronger effect = lower value
  normalized growth: 0.902 (active)
Locus YJL166W, strain qcr8, stronger effect = lower value
  normalized growth: 0.908
Locus YJL187C, strain SWE1, stronger effect = lower value
  normalized growth: 0.966
Locus YJR066W, strain TOR1, stronger effect = lower value
  normalized growth: 0.923
Locus YKL160W, strain elf1, stronger effect = lower value
  normalized growth: 0.872 (active)
Locus YKR026C, strain gcn3, stronger effect = lower value
  normalized growth: 0.969
Locus YKR091W, strain srl3, stronger effect = lower value
  normalized growth: 0.985
Locus YLL001W, strain dnm1, stronger effect = lower value
  normalized growth: 0.939
Locus YLL026W, stronger effect = lower value
  normalized growth: 0.972
Locus YLL041C, strain sdh2, stronger effect = lower value
  normalized growth: 0.97
Locus YLR027C, strain aat2, stronger effect = lower value
  normalized growth: 0.934
Locus YLR113W, strain HOG1, stronger effect = lower value
  normalized growth: 1.03
Locus YLR221C, strain rsa3, stronger effect = lower value
  normalized growth: 0.883 (active)
Locus YLR258W, strain gsy2, stronger effect = lower value
  normalized growth: 0.961
Locus YLR262C, strain YPT6 (second series), stronger effect = lower value
  normalized growth: 0.78 (active)
Locus YLR320W, strain mms22, stronger effect = lower value
  normalized growth: 0.774 (active)
Locus YLR342W, strain FKS1, stronger effect = lower value
  normalized growth: 0.984
Locus YLR357W, strain rsc2, stronger effect = lower value
  normalized growth: 1.01
Locus YLR370C, strain arc18, stronger effect = lower value
  normalized growth: 0.964
Locus YLR384C, strain iki3, stronger effect = lower value
  normalized growth: 0.976
Locus YML120C, strain ndi1, stronger effect = lower value
  normalized growth: 0.917
Locus YMR058W, strain fet3, stronger effect = lower value
  normalized growth: 0.888 (active)
Locus YMR125W, strain sto1, stronger effect = lower value
  normalized growth: 1
Locus YMR129W, stronger effect = lower value
  normalized growth: 0.979
Locus YMR205C, strain PFK2, stronger effect = lower value
  normalized growth: 0.972
Locus YMR231W, strain pep5, stronger effect = lower value
  normalized growth: 0.986
Locus YNL071W, strain lat1, stronger effect = lower value
  normalized growth: 0.62 (active)
Locus YNL183C, strain NPR1, stronger effect = lower value
  normalized growth: 0.943
Locus YNL209W, strain ssb2, stronger effect = lower value
  normalized growth: 0.978
Locus YNL248C, strain rpa49, stronger effect = lower value
  normalized growth: 0.755 (active)
Locus YNL322C, strain KRE1 (second series), stronger effect = lower value
  normalized growth: 0.996
Locus YNR049C, strain mso1, stronger effect = lower value
  normalized growth: 0.965
Locus YOR001W, strain rrp6, stronger effect = lower value
  normalized growth: 0.911
Locus YOR070C, strain gyp1, stronger effect = lower value
  normalized growth: 0.937
Locus YOR080W, strain dia2, stronger effect = lower value
  normalized growth: 0.982
Locus YOR083W, strain WHI5, stronger effect = lower value
  normalized growth: 0.886 (active)
Locus YOR106W, strain vam3, stronger effect = lower value
  normalized growth: 0.923
Locus YOR231W, strain MKK1, stronger effect = lower value
  normalized growth: 1.01
Locus YOR265W, strain rbl2, stronger effect = lower value
  normalized growth: 0.954
Locus YOR270C, strain vph1, stronger effect = lower value
  normalized growth: 0.66 (active)
Locus YOR290C, strain snf2, stronger effect = lower value
  normalized growth: 0.873
Locus YPL051W, strain arl3, stronger effect = lower value
  normalized growth: 0.853 (active)
Locus YPL078C, strain atp4, stronger effect = lower value
  normalized growth: 0.807 (active)
Locus YPL106C, strain sse1, stronger effect = lower value
  normalized growth: 0.973
Locus YPL240C, strain hsp82, stronger effect = lower value
  normalized growth: 0.974
Locus YPL256C, strain CLN2, stronger effect = lower value
  normalized growth: 1.05

From PubChem BioAssay AID1159580 (chemical genetic matrix, 2015)
